From PubChem BioAssay (Tox21)
Results filed as inconclusive are left out. Values without a mark were called inactive. Calls of active or inactive are those of the source. The call rests on the fitted dose curve; in most records, active means well fitted cell-killing curve with a large enough effect in the repeat runs; inconclusive means weak or mixed curves, or effect the other way; inactive means no such curve, though single readings can be large or run the other way.

Experiment: qHTS assay to identify small molecule agonists of the estrogen receptor alpha (ER-alpha) signaling pathway in the presence of an antagonist - cell viability counter screen (AID 1259386);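 further: cells exposed to compounds for 22 h at 37 °C before the viability read; nearly all actives have a fitted effect of over 30% in size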
Conditions: VM7Luc4E2 viability, CellTiter-Fluor fluorescence, 22 h; series mostly up to 92.4 µM; activity change, negative = cytotoxicity: at the top concentration
In short: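 In this counter screen, compound effects on VM7Luc4E2 viability were tested in the presence of the antagonist ICI-182,780 at 10.0nM final. Compounds were dosed at 15 concentrations, exposure lasted 22hr, and the CellTiter-Fluor signal was read.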
On the % scale 0 is the no-effect control and ±100 the full control effect; potency means the concentration at half of the fitted maximal effect.

| SMILES | activity change, negative = cytotoxicity | Potency |
| --- | --- | --- |
| ClCCOCCOCCCl | 5.46% |  |
| O=C(O)c1ccco1 | 3.19% |  |
| CCCCCCOC(=O)NC(=N)c1ccc(NCc2nc3cc(C(=O)N(CCC(=O)OCC)c4ccccn4)ccc3n2C)cc1 |  | 26.6 µM (active) |
| Cc1oc2c(NC(=O)c3c(Cl)cccc3Cl)cccc2c1C(C)(C)O | -1.03% |  |
| CC1=CC[C@H](C(C)C)C=C1 | -1.92% |  |
| CN(C)C(=O)NC1(c2ccccc2)CCN(CC[C@@]2(c3ccc(F)c(F)c3)CN(C(=O)c3ccccc3)CCO2)CC1 | -9.37% |  |
| CC1=CC=C(C(C)C)CC1 | 1.08% |  |
| Cc1cccc(C)c1OCC(=O)N[C@@H](Cc1ccccc1)[C@@H](O)C[C@H](Cc1ccccc1)NC(=O)[C@H](C(C)C)N1CCCNC1=O |  | 29.8 µM (active) |
| CCOC(=O)NCCOc1ccc(Oc2ccccc2)cc1 | -11.9% |  |
| C[C@H]1C[C@H]2[C@@H]3CCC4=CC(=O)C=C[C@]4(C)[C@@]3(Cl)[C@@H](O)C[C@]2(C)[C@@]1(O)C(=O)CO | 2.28% [at 42.5 µM] |  |
| CC(=O)[O][Al][O]C(C)=O | 4.24% |  |
| O=C(Nc1ccc(S(=O)(=O)N2CCOCC2)cc1)c1cc(Cl)ccc1NS(=O)(=O)c1ccc(Cl)s1 | -0.0487% [at 42.5 µM] |  |
| CCCCCCc1ccc(-c2ccc(C#N)cc2)cc1 | 0.0104% |  |
| CN(C)CCN(Cc1ccc(Cl)cc1)c1ccccn1 | -7.45% [at 42.5 µM] |  |
| Cc1ccc(C(C)OC(=O)C2(C)CCC(C(=O)O)C2(C)C)cc1 (centres undefined) | 6.45% [at 42.5 µM] |  |
| CCOc1ccc(N=Nc2ccc(/C=C/c3ccc(N=Nc4ccc(OCC)cc4)cc3S(=O)(=O)O)c(S(=O)(=O)O)c2)cc1 |  | 38 µM (active) |
| CC1CCC(=O)C1=O (centres undefined) | 0.037% |  |
| CCOC(=O)C(F)(F)F | 3.34% |  |
| CC[N+]1(CC)CCC(=C(c2ccccc2)c2ccccc2)C1C (centres undefined) | 3.4% [at 42.5 µM] |  |
| CNCCCN1c2ccccc2CCc2ccccc21 | 0.161% [at 42.5 µM] |  |
| CN(C)CCCN1c2ccccc2Sc2ccccc21 | 1.19% [at 42.5 µM] |  |
| O=C(OCCCCCCOC(=O)c1ccccc1)c1ccccc1 | 5.27% |  |
| CCN(CC)CCNc1ccc(CNC=O)c2sc3ccc(OC)cc3c(=O)c12 |  | 13.7 µM (active) |
| CC(C)C[C@H]1C(=O)N2CCC[C@H]2[C@]2(O)O[C@](NC(=O)[C@@H]3C=C4c5cccc6[nH]c(Br)c(c56)C[C@H]4N(C)C3)(C(C)C)C(=O)N12 | -9.7% [at 42.5 µM] |  |
